Shiga toxin inh: A qHTS for Small Molecule Inhibitors of Shiga Toxin; AID 2315, 2010; inhibition, % at 38.7 µM; Vero cells, Shiga toxin protein synthesis inhibition reporter; 9.2% of 290,000 active; in the data active means inhibition mostly above about 28%, no sharp cut-off; inactive means mostly below about 43%; further: 0% is about no effect
CHX counter: Cycloheximide Counterscreen for Small Molecule Inhibitors of Shiga Toxin; cell reporter, cycloheximide protein synthesis inhibition counterscreen; 12% of 300,000 active; max response, %; in the data active means max response mostly above about 13%, no sharp cut-off; inactive means mostly below about 14%; further: read at 38.3 µM for the half of the compounds with a filed dose; 0% is about no effect
FBPA Giardia inh: qHTS Assay for Inhibitors of Fructose-1,6-bisphosphate Aldolase from Giardia Lamblia; 0.71% of 290,000 active; purified Giardia FBPA; Potency, µM (doses to about 59.6 µM), for inactives: top-dose activity, negative = inhibition, usual class: inhibitors; further: potency means the concentration at half of the fitted maximal effect; on the % scale 0 is the no-effect control and ±100 the full control effect; nearly all actives have a fitted effect of over 55% in size
Target sequence (A8B2U2 whole entry, looked up): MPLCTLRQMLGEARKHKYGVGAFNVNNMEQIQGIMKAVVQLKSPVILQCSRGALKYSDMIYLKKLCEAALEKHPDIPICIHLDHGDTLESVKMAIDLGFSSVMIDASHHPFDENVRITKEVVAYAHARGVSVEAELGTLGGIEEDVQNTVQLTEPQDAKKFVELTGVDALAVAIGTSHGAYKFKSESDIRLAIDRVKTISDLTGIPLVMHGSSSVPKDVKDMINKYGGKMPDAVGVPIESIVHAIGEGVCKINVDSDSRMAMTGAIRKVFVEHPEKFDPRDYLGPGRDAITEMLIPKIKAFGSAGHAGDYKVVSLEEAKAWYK
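40 nM FBPA preincubated 10 min at RT with compound (up to 57.5 uM final), then substrate plus GAPDH/TPI/NAD/arsenate coupling and diaphorase/resazurin added. Fluorescence read after 20 min at RT, 525/598 nm.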
Tb PYK inh: qHTS of Trypanosoma Brucei Inhibitors. pyruvate kinase (Trypanosoma brucei), Q57TT1. TbPYK enzyme, Kinase-Glo Plus ATP luminescence, 45 min. Potency, µM (series often up to 76.8 µM), inactives show at the highest dose activity, negative = inhibition, usual class: inhibitors. 0.12% of 410,000 active. AID 624173, 2012; further: potency means the concentration at half of the fitted maximal effect; on the % scale 0 is the no-effect control and ±100 the full control effect; nearly all actives have a fitted effect of over 50% in size
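Readout: single end-point luminescence (Kinase-Glo Plus, 10 min). Reaction conditions were TbPYK/substrate plus 130 uM ADP, 45 min at RT, pH 7.2 TEA buffer. No-enzyme wells served as controls, and data were normalized before concentration-response fitting.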
RE007 growth inh: qHTS Assay for Inhibitors of the HIV-1 protein Vpr. Potency, µM (titrated, usually from 92.2 µM), without a hit: top-dose activity change, negative = less growth, hits mostly inhibitors. 0.21% of 360,000 active. S. pombe RE007 Vpr strain, BacTiter-Glo ATP luminescence, 24 h; active means well fitted falling curve with a large enough effect; inconclusive means small, poorly fitted or top-dose-only effect; inactive means no such curve, though single readings can be large or run the other way; further: potency means the concentration at half of the fitted maximal effect; on the % scale 0 is the no-effect control and ±100 the full control effect; nearly all actives have a fitted effect of over 50% in size
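Fission yeast RE007 carrying one integrated HIV-1 vpr copy, seeded at OD 0.01 in PMG+AL medium with 23 nL pinned compound. Grown 24 h at 30 degrees; viability read by BacTiter-Glo luminescence after 5 min.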
LmPK inhibitor: qHTS Assay for Inhibitors of Leishmania Mexicana Pyruvate Kinase (LmPK); Q27686; purified LmPK, Kinase-Glo ATP luminescence, 1 h; Potency, µM (titrated, usually from 57.5 µM), without a hit: at the top dose activity change, negative = inhibition, actives largely listed as inhibitors; 0.37% of 290,000 active; AID 1721, 2009; further: potency means the concentration at half of the fitted maximal effect; on the % scale 0 is the no-effect control and ±100 the full control effect
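Kinase-Glo luminescence read after 1 h RT reaction of 0.1 nM LmPK with 0.5 mM PEP and 0.1 mM ADP. Activity scaled between uninhibited and enzyme-free controls.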
Numbers without * were called inactive; [ ] = remark or other dose. The full list was thinned out, with hits kept by preference. Unless noted, the call rests on the fitted dose curve; in most records, active means well fitted curve in the direction sought with a large enough effect; inconclusive means small, poorly fitted or top-dose-only effect, or another doubt; inactive means no such curve, though single readings can be large; an effect the other way counts as inactive or inconclusive.

Results for O=C(Nc1cccc(S(=O)(=O)NC2=NCCC2)c1)c1c(F)cccc1Cl ?
Tb PYK inh: 3%; RE007 growth inh: 2%

What do the screens show for `Cc1ccc(OCC(=O)Nc2nnc(S(=O)(=O)N3c4ccccc4CC3C)s2)cc1` (configuration not stated)?
Tb PYK inh: 1%

How did CC(C)(C)NCC(O)COc1nsnc1N1CCOCC1 (configuration not stated) do in these assays?
FBPA Giardia inh: -5%

Results for O=C(Cc1ccc(Cl)cc1)Nc1ncc([N+](=O)[O-])s1 ?
Shiga toxin inh: 67*; CHX counter: 43*; FBPA Giardia inh: 0%; Tb PYK inh: 2%; RE007 growth inh: -11%; LmPK inhibitor: -6%

What do the screens show for `COc1ccc(CNC(=O)CN2C(=O)CSc3ccc(S(=O)(=O)N4CCCC4)cc32)cc1`?
Tb PYK inh: 1%

Results for O=C(C1Cc2ccccc2CN1C(=O)c1ccccc1)N1CCN(c2ccccc2)CC1 (configuration not stated) ?
Shiga toxin inh: 22; CHX counter: -3; FBPA Giardia inh: 4%; Tb PYK inh: -3%; RE007 growth inh: -23%; LmPK inhibitor: 9%

How did Cc1ccc(SC[C@H](c2ccccc2)N2CCN(CCc3ccccc3)CCC2=O)cc1 do in these assays?
Shiga toxin inh: 59*; CHX counter: 33*; FBPA Giardia inh: -1%; Tb PYK inh: -3%; RE007 growth inh: 4%; LmPK inhibitor: 5%

What do the screens show for `O=C(NC1CCCC1)c1cc(-c2cccs2)on1`?
Shiga toxin inh: 182*; CHX counter: 57*; FBPA Giardia inh: -4%; Tb PYK inh: 2%; RE007 growth inh: 4%; LmPK inhibitor: -3%

How did O=C(Nc1ccc(C(=O)N2CCOCC2)cc1)c1ccccc1Cl do in these assays?
Tb PYK inh: 2%; RE007 growth inh: -26%

Results for Cc1ccsc1/C=C/c1ccc2ccccc2n1 ?
Shiga toxin inh: 67*; CHX counter: 28*; FBPA Giardia inh: -14%; Tb PYK inh: -1%; RE007 growth inh: -30%; LmPK inhibitor: inconclusive

What do the screens show for `CC(C)(C)SCCNC(=O)/C=C/c1ccc(F)cc1`?
Shiga toxin inh: 115*; CHX counter: 51*; FBPA Giardia inh: -6%; Tb PYK inh: 2%; RE007 growth inh: 28%; LmPK inhibitor: -1%

What do the screens show for `CCC(=O)Nc1ccc(C(=O)OCC(=O)c2cccs2)cc1`?
Shiga toxin inh: 55*; CHX counter: 31*; FBPA Giardia inh: 3%; Tb PYK inh: -2%; RE007 growth inh: 23%; LmPK inhibitor: -5%

Results for CCNc1nc(N)nc(-c2cc(Cl)ccc2O)n1 ?
Shiga toxin inh: 56*; CHX counter: 49*; FBPA Giardia inh: 1%; Tb PYK inh: -2%; RE007 growth inh: -2%; LmPK inhibitor: -1%

How did O=C(C/C=N/OCc1ccc(Cl)cc1Cl)c1ccccc1 do in these assays?
Shiga toxin inh: 47; CHX counter: 20*; FBPA Giardia inh: 5%; Tb PYK inh: -5%; RE007 growth inh: -5%; LmPK inhibitor: 1%

How did CCOC(=O)C1CCCN(c2cc(C)nc3c(-c4ccccc4OC)c(C)nn23)C1 (configuration not stated) do in these assays?
Tb PYK inh: 1%

Results for O=C(N/N=C/c1ccccn1)c1cc(-c2ccncc2)nc2ccccc12 ?
Shiga toxin inh: -4; CHX counter: -3; FBPA Giardia inh: -2%; Tb PYK inh: 2%; RE007 growth inh: 9%; LmPK inhibitor: -1%

Results for Cc1ccc(NC(=O)c2cc(-c3cc(C)c(C)cc3O)n[nH]2)cc1C ?
Shiga toxin inh: 9; CHX counter: 15*; FBPA Giardia inh: 5%; Tb PYK inh: -7%; RE007 growth inh: 4%; LmPK inhibitor: 6%

How did O=C(O)CN(CC(=O)O)c1ccccc1OCCOc1ccccc1N(CC(=O)O)CC(=O)O do in these assays?
Shiga toxin inh: 4; CHX counter: 10; FBPA Giardia inh: inconclusive

Results for CN(C)c1ccc(/C=N/NC(=O)CSc2ccccn2)cc1 ?
Shiga toxin inh: 56*; CHX counter: 40*; FBPA Giardia inh: -2%; Tb PYK inh: -3%; RE007 growth inh: 37%; LmPK inhibitor: 5%

Results for CCN(CC)c1ccc(/C=N/NC(=O)c2ccoc2C)cc1 ?
Shiga toxin inh: 45*; CHX counter: 25*; FBPA Giardia inh: -9%; Tb PYK inh: inconclusive; RE007 growth inh: -26%; LmPK inhibitor: 14µM*

Results for O=C1/C(=C/c2cccs2)SC(=S)N1c1cccc(O)c1 ?
Shiga toxin inh: 61; CHX counter: 26*; FBPA Giardia inh: 1%; Tb PYK inh: -7%; RE007 growth inh: 1%; LmPK inhibitor: 6%

What do the screens show for `C[C@H]1Cc2c(COc3ccccc3)nc3c(c2CO1)CN(C(=O)c1ccco1)CC3`?
FBPA Giardia inh: 5%[12.9 µM]; LmPK inhibitor: 3%[11.5 µM]

Results for O=C(NCCCn1ccnc1)Nc1ccc2c(c1)OCO2 ?
Shiga toxin inh: 76*; CHX counter: 39*; FBPA Giardia inh: -13%; Tb PYK inh: -2%; RE007 growth inh: -15%; LmPK inhibitor: -1%

How did CCCn1c2ccccc2c2cnn(CC(=O)Nc3ccccc3OC)c(=O)c21 do in these assays?
Tb PYK inh: 4%

Assay outcomes as filed in PubChem BioAssay.
